We go through four compounds from PubChem BioAssay.

One may read the inhibition as the relative decrease from the control value, in per cent.

The nature of assay [1]: yeast TOR pathway RPL19A-GFP modulators, primary screen, cell-based, S. cerevisiae, multiplex flow cytometry (AID 1862; in the data active = percent of DMSO control GFP below about 86%;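 also: lower values mimic rapamycin by blocking the RPL19A rise seen in DMSO cells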). To be noted: S. cerevisiae RPL19A-GFP strain, flow cytometry fluorescence, 3 h; at 10 µM; stronger effect = lower value. In general terms: A flow cytometer gives signals particle by particle.
A short description of assay [2]: modulators of MEP2-GFP levels in yeast, primary screen, S. cerevisiae, multiplex flow cytometry (AID 1867;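 active = GFP response, as percent of the DMSO control, above the screen-wide mean plus 3 SD, about 139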;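 also: median GFP channel fluorescence of barcode-gated MEP2-GFP cells measured by flow cytometry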). To be noted: S. cerevisiae MEP2-GFP strain, 3 h, at 10 µM, stronger effect = higher value, 100% means same as DMSO wells.
A short description of assay [3]: modulators of CIT2-GFP expression in yeast, primary screen, S. cerevisiae, GFP fusion, multiplex flow cytometry (AID 1870).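 Also: barcoded CIT2-GFP strain pooled with four other GFP strains with rapamycin as positive control; median GFP fluorescence per well over plate mean of DMSO wells so 100% = DMSO.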 To be noted: 3 h, at 10 µM, stronger effect = higher value.
A short description of assay [4]: modulators of LAP4-GFP expression in yeast, primary screen, S. cerevisiae, multiplex flow cytometry (AID 1873;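 active = GFP signal, as percent of the solvent control, above the screen mean plus 3 SD, about 149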). To be noted: 3 h, at 10 µM, stronger effect = higher value.
A short description of assay [5]: modulators of AGP1-GFP expression in yeast TOR pathway, primary screen, cell-based, multiplex flow cytometry, S. cerevisiae (AID 1887;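 active = GFP signal above the screen-wide mean plus 3 SD, that is over about 124.5% of the solvent control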;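 also: AGP1-GFP fusion strain of S. cerevisiae within a five-strain barcoded multiplex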). To be noted: 3 h, at 10 µM, stronger effect = higher value.
The nature of assay [6]: inhibitors of CD8+ T cell-vesicle binding, pilot screen, LFA-1/ICAM-1 modulator project, MLPCN validation set, flow cytometry (AID 2523;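 active = response below a set limit, under 55% cells CD8-positive and vesicle-bound, and CD8 cells' 90th-percentile brightness under 279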;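 as to vesicle binding response: mean PE anti-B7-1 fluorescence of CD8+ cells relative to row control; 100% = QL9-loaded vesicles with DMSO vehicle in the same plate row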). The settings on record: 2C mouse CD8+ T cells, at 7 µM, stronger effect = lower value; double positive events: measured here: CD8+/vesicle+ event percentage.
Assay [7] has as its target Integrin beta-1 (Homo sapiens) + Integrin alpha-4 (Homo sapiens) (UniProt P13612+P05556). As to the kind of experiment: inhibition of HUTS-21 binding to VLA-4, pilot screen, VLA-4 allosteric modulator project, U937 cells, HUTS-21 mAb, flow cytometry, validation set (AID 2674;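 active = inhibition above 50%, about 3 SD of the validation set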;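 also: antibody binding induced by the VLA-4 ligand LDV present at three times its Kd; 0% = LDV ligand with antibody and no compound and 100% = antibody without LDV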). To be noted: HUTS-21 LIBS mAb binding, at 6.7 µM, stronger effect = higher value, binding induced by LDV ligand.

The nature of assay [8]: superoxide lowering in aged yeast cells, pilot screen, validation compound set (AID 2706;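 active = superoxide response below 65% of plate, a cut near 3 SD across the whole screen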;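 also: yeast exposed to compound for one week at 30 degrees C before staining; 100% = mean of all compound wells on the same plate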). To be noted: S. cerevisiae aging, superoxide DHE fluorescence; at 10 µM; stronger effect = lower value.
In assay [9] the target is Beta-adrenergic receptor kinase 1 (Homo sapiens) (UniProt P25098). As to the kind of experiment: GRK2 binders displacing RNA aptamer, biochemical, validation, human GRK2, bead flow cytometry (AID 488806;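 active = aptamer binding inhibition above 30%, about 3 SD of noise from non-fluorescent compounds; inactive = inhibition at or below 30%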). To be noted: bead-bound GRK2, FAM-aptamer displacement, at 10 µM, stronger effect = higher value.
Assay [10] has as its target Beta-2 adrenergic receptor (Homo sapiens) (UniProt P07550). As to the kind of experiment: beta2AR agonists driving receptor internalization, pilot screen, cell-based, FAP fluorogen, flow cytometry, validation set (AID 504459;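 active = percent response above 42, roughly 3 SD of non-fluorescent test compounds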;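 also: agonist-driven loss of surface beta2AR via internalization measured by FAP dye flow cytometry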). The settings on record: Am2.2-beta2AR cells, FAP surface receptor flow cytometry; at 10 µM; stronger effect = higher value.
For assay [11], the target named is AP-2 complex subunit beta (Homo sapiens) (UniProt P63010). As to the kind of experiment: inhibitors of arrestin peptide binding to AP2, pilot screen, biochemical, validation set, GST-AP2 beads, flow cytometry (AID 504541;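 active = inhibition above 54%, about 3 SD of non-fluorescent compounds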;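 also: AP2 carries R879A mutation and is captured from E. coli lysate; bead-bound FITC arrestin peptide fluorescence measuring arrestin peptide binding to AP2; 0% = DMSO wells and 100% = excess unlabeled arrestin peptide control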). The settings on record: FITC arrestin peptide, at 10 µM, stronger effect = higher value, AP2 beta2 appendage fragment, R879A mutant.
Assay [12] is described as follows: yeast V-ATPase proton transport modulators, S. cerevisiae, pHLuorin, HTS validation (AID 504600; in the data active = response above about 15%;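 also: plate controls were DMSO for no effect and reference compound for full effect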). The settings on record: S. cerevisiae pHLuorin cytosolic pH, at 10 µM, stronger effect = higher value.
Assay [13] concerns anti-desmoglein-3 scFv antibody binding to human DSG3. As to the kind of experiment: inhibitors of anti-DSG3 scFv binding to DSG3, pilot screen, biochemical, validation compound set, bead-based, flow cytometry (AID 588368;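 active = binding below the plate cutoff, the plate median minus 3 SD, with a reading above zero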;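 also: signal is the median channel fluorescence of bead-bound GFP antibody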). The settings on record: Protein G beads, DSG3-Fc, scFv-GFP binding, at 10 µM, stronger effect = lower value.
Assay [14] can be described thus: inhibitors of fungal efflux pumps CDR1, CDR2, MDR1, pilot screen, validation compound set, multiplex, phenotypic (AID 588506;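 active = efflux inhibition above 0.42, the validation set average plus 4 SD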;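 also: Nile Red retained in cells so higher fluorescence means more efflux inhibition; 0 = negative control wells and 1 = enniatin B 25 µM full block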). The settings on record: S. cerevisiae pump-expressing triplex, Nile Red efflux flow cytometry; at 10 µM; stronger effect = higher value; the pumps come from Candida albicans.
Assay [15] has as its target ATP-binding cassette sub-family B member 6 (Homo sapiens) (UniProt Q9NP58). In words: ABCB6 transporter inhibitors, pilot screen, K562-ABCB6 cells, flow cytometry, validation set (AID 588550;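 active = inhibition above the screen-wide mean plus 3 SD, about 51%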;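 also: 0% = DMSO wells and 100% = benzethonium chloride 70 µM positive control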). To be noted: K562-ABCB6 porphyrin accumulation, 1 h, at 10 µM, stronger effect = higher value.
Assay [16] is described as follows: promoters of myeloid differentiation in arrested cells, primary screen, cell-based, GFP/MAC1 double positive, flow cytometry, validation set (AID 588685;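 active = differentiation response of at least 50%, scaled between solvent and reference control, from cells with both markers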;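 also: compound exposure lasts four days before antibody staining and flow analysis; 0% = DMSO wells and 100% = 5 µM fulvestrant positive control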). The settings on record: ER-HoxA9 marrow cells, stronger effect = higher value, normalized: vehicle 0, fulvestrant 100.

Records with an inconclusive call do not appear. Activity calls are given as the source filed them.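 The calls were made as follows, unless noted: active = percent response above a set limit, the screen-wide mean plus 3 SD (cut at about 130% in these data); inactive = the rest.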

Integrin beta-1 (Homo sapiens) + Integrin alpha-4 (Homo sapiens), sequence (P05556 whole entry, looked up): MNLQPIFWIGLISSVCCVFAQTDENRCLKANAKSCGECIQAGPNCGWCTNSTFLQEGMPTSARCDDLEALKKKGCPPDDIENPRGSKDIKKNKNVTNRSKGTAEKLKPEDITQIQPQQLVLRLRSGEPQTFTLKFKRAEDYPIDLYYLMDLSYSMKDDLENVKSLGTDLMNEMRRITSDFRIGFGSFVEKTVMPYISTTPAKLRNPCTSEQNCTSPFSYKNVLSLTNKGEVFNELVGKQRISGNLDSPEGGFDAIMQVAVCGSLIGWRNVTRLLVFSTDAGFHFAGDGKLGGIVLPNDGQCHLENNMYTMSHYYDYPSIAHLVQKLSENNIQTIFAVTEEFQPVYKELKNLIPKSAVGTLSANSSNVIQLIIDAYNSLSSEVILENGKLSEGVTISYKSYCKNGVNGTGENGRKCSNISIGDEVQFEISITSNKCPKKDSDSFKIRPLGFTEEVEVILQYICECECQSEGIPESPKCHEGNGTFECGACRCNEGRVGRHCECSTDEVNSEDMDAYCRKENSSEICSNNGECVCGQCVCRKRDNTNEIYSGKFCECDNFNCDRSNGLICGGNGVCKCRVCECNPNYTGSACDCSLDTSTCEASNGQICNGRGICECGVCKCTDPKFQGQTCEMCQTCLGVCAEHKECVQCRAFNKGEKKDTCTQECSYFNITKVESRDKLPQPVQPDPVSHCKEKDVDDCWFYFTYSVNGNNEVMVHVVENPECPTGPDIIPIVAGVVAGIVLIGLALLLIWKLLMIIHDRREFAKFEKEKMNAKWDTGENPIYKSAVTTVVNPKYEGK
Integrin beta-1 (Homo sapiens) + Integrin alpha-4 (Homo sapiens), sequence (P13612 whole entry, looked up): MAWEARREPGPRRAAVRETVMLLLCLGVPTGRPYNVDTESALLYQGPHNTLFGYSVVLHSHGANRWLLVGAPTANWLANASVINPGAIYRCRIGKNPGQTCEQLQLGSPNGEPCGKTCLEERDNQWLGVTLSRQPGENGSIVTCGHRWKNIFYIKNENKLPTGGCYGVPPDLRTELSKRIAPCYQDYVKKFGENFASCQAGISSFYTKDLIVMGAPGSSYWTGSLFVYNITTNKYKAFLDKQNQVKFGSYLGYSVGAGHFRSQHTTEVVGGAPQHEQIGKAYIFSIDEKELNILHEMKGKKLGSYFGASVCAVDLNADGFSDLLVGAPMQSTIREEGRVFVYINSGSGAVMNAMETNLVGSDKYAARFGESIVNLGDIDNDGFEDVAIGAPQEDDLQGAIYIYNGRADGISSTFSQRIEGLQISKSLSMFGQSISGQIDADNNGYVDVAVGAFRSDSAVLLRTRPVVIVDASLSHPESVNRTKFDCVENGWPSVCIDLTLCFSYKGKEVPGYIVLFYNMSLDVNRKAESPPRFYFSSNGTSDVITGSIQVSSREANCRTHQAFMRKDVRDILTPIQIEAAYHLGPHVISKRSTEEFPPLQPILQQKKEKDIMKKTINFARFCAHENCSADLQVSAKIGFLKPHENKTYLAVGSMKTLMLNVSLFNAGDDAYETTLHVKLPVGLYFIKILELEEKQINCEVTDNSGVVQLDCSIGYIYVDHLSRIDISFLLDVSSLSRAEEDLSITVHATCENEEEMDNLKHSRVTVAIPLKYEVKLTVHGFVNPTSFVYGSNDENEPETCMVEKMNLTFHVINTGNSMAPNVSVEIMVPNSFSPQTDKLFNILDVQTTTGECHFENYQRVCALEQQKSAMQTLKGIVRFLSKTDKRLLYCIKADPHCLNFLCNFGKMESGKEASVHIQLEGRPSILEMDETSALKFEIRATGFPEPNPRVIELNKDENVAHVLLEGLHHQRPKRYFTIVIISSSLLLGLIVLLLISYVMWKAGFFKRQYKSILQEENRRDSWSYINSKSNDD
ATP-binding cassette sub-family B member 6 (Homo sapiens), sequence (Q9NP58 whole entry, looked up): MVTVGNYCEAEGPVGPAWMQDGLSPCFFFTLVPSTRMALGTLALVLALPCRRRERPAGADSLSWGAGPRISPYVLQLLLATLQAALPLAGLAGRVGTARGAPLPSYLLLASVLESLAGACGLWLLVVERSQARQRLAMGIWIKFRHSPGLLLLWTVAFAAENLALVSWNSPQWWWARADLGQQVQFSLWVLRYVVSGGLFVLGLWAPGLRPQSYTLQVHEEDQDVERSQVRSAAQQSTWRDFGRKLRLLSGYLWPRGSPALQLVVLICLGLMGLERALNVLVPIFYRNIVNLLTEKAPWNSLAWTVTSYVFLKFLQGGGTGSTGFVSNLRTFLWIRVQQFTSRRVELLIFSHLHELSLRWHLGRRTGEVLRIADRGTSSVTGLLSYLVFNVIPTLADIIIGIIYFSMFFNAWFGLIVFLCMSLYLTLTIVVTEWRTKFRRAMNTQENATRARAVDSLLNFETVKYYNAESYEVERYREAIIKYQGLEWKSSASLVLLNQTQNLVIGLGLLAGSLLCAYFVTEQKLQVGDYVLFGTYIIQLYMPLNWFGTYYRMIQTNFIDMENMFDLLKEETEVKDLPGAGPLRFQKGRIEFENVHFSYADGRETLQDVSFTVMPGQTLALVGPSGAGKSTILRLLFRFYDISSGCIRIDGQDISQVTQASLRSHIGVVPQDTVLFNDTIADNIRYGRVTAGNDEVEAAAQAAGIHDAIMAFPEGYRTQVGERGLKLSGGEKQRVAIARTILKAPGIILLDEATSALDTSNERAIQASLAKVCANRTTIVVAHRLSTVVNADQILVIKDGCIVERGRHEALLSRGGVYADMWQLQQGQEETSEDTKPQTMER
AP-2 complex subunit beta (Homo sapiens), sequence (P63010 whole entry, looked up, the tested form may be a part, one chain of several): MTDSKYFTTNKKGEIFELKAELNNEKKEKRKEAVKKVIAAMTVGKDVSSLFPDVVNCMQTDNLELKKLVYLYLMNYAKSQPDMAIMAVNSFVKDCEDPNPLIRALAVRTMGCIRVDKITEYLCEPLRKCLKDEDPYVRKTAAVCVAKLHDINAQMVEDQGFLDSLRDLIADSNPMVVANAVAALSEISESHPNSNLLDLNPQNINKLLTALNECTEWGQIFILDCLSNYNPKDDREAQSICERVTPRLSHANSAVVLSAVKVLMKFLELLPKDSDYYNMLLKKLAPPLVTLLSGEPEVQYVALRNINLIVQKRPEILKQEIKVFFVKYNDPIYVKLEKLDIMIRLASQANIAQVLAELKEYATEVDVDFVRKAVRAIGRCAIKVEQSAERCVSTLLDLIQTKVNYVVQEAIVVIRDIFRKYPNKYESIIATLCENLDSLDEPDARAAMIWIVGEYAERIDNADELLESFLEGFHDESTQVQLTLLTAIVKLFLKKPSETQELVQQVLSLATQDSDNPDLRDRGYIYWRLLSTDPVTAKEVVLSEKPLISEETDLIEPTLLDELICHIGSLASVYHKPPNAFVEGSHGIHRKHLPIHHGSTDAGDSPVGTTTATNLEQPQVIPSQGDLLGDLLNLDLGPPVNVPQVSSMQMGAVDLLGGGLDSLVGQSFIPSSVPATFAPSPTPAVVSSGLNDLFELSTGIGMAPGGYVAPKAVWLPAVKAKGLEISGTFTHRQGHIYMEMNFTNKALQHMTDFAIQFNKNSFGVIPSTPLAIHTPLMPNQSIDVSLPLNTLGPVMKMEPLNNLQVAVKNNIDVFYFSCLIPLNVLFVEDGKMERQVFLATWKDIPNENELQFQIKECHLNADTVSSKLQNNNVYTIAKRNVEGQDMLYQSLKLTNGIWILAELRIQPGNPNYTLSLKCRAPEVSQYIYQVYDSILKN
Beta-2 adrenergic receptor (Homo sapiens), sequence (P07550 whole entry, looked up): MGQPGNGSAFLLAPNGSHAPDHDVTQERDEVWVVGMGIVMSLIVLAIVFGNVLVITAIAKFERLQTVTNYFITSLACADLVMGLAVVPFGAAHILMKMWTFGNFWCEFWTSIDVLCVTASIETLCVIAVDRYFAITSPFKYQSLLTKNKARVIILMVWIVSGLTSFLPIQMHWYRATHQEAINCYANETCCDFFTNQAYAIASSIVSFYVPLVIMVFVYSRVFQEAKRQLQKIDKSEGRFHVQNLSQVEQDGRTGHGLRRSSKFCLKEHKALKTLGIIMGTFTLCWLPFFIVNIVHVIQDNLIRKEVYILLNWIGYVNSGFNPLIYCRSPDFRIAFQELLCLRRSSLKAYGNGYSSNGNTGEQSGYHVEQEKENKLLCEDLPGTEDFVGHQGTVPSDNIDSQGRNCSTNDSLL
Beta-adrenergic receptor kinase 1 (Homo sapiens), sequence (P25098 whole entry, looked up): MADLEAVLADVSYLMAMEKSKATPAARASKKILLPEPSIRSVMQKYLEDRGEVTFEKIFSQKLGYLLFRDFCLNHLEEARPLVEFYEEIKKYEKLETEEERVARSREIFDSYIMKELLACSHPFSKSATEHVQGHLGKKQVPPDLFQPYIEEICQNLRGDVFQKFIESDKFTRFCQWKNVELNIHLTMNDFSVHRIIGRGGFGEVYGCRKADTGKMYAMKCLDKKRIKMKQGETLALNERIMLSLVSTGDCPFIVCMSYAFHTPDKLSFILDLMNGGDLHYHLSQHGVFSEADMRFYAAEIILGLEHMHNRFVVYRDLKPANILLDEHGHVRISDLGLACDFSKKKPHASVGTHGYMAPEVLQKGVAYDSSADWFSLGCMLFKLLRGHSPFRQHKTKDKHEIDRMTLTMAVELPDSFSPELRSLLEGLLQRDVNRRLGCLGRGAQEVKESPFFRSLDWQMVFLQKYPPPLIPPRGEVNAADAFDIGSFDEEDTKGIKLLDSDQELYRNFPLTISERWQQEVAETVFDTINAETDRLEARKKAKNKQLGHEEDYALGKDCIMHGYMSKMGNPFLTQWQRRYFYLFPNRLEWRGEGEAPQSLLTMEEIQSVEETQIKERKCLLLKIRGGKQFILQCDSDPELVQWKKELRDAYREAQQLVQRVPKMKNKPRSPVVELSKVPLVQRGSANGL

As for `COc1ccccc1N=CC1=C(O)CC(c2ccccc2)CC1=O` (stereo not drawn), in [1], the percent of DMSO control GFP is 92.6% (inactive). Besides, the GFP response vs DMSO in assay [2] is 111% (inactive); in assay [4], 82.5% (inactive). Further, the percent response of DMSO control in assay [3] is 96.6% (inactive). Moreover, the GFP response, % of DMSO in [5] is 88.9% (inactive). In [6], this compound registered a double positive events of 64.4%. Moreover, the vesicle binding response in [6] is 153% (inactive). Further, the inhibition in [7] is -36.2% (inactive); in [11], -4.2% (inactive); in assay [15] it was 12% (inactive). Besides, in assay [8], the superoxide response (% of plate) was 95.6% (inactive). The aptamer binding inhibition in assay [9] was 2% (inactive). In addition, the values for the response in [10] and in assay [12] were 1.28% (inactive) and 4.13% (inactive), respectively. Further, the binding (% of control) in assay [13] was 103% (inactive). In assay [14], the efflux inhibition (fraction of control) is -0.24 (inactive). The differentiation response in [16] is 2.46% (inactive).
Regarding `O=C(Cc1ccccc1[N+](=O)[O-])NCCCN1CCOCC1`, the percent of DMSO control GFP in assay [1] is 101% (inactive). Also, the GFP response vs DMSO in assay [2] was 101% (inactive); in [4], 107% (inactive). The percent response of DMSO control in [3] is 96.4% (inactive). Besides, the GFP response, % of DMSO in assay [5] was 107% (inactive). For the same compound, the double positive events in assay [6] came to 63.1%. Moreover, in assay [6], the vesicle binding response is 426% (inactive). For the same compound, the figures for the inhibition in assay [7], in assay [11] and in assay [15] were -4.52% (inactive), -4.04% (inactive) and 2% (inactive), respectively. In addition, the superoxide response (% of plate) in assay [8] is 113% (inactive). In assay [9], the aptamer binding inhibition was 1% (inactive). Also, the figures for the response in assay [10] and in assay [12] were -20% (inactive) and 0.45% (inactive), respectively. For the same compound, in assay [13], the binding (% of control) is 99.9% (inactive). Moreover, the efflux inhibition (fraction of control) in assay [14] was 0 (inactive). In addition, the differentiation response in assay [16] was -5.97% (inactive).
Take `COc1ccccc1OCC(O)COC(N)=O` (stereo not drawn): the percent of DMSO control GFP in assay [1] was 93.3% (inactive). The GFP response vs DMSO was 131% (inactive) in assay [2] and 82% (inactive) in assay [4]. Also, the percent response of DMSO control in [3] is 97.9% (inactive). The GFP response, % of DMSO in [5] is 84.5% (inactive). In addition, the double positive events in [6] was 62.5%. The vesicle binding response in [6] was 133% (inactive). Moreover, the inhibition in assay [7] is 11.3% (inactive); in [11], -1.32% (inactive); in [15] it was 9% (inactive). In [8], the superoxide response (% of plate) was 101% (inactive). The aptamer binding inhibition in [9] was 1% (inactive). Further, the figures for the response in assay [10] and in assay [12] were 1.55% (inactive) and -1.8% (inactive), respectively. Further, in [13], the binding (% of control) is 101% (inactive). In assay [14], the efflux inhibition (fraction of control) is 0.01 (inactive). Also, in [16], the differentiation response was 3.28% (inactive).
With `O=C(COc1ccc2c(-c3ccccc3)cc(=O)oc2c1)NCc1cccs1`, in assay [1], the percent of DMSO control GFP is 97.5% (inactive). The GFP response vs DMSO was 96.6% (inactive) in assay [2] and 102% (inactive) in assay [4]. Besides, the percent response of DMSO control in assay [3] is 85.4% (inactive). Besides, the GFP response, % of DMSO in assay [5] was 102% (inactive). In assay [6], the double positive events worked out at 64.6%. Besides, the vesicle binding response in assay [6] is 214% (inactive). Moreover, the inhibition was -3.67% (inactive) in [7], 26.5% (inactive) in [11] and 14% (inactive) in assay [15]. Besides, in assay [8], the superoxide response (% of plate) was 92.2% (inactive). The aptamer binding inhibition in [9] was -2% (inactive). In addition, the response in assay [10] is -25.8% (inactive); in assay [12], -7% (inactive). Further, the binding (% of control) in assay [13] was 102% (inactive). For the same compound, in assay [14], the efflux inhibition (fraction of control) was 0.12 (inactive). For the same compound, in assay [16], the differentiation response was 6.83% (inactive).
